Screens (PubChem)
The list is not random: actives were taken first. Their share in the collection is about 5.4%.
Exocytosis inh – LAMP-1 surface exposure blockers, TALL-104 cells – cell-based, flow cytometry, MLPCN library, primary screen. TALL-104 LAMP-1 surface exposure; cells stimulated with thapsigargin and PMA. inhibition, % at 10 µM. 0.66% of 360,000 active;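 active = inhibition above about 55%, limit read from the data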
SMARCA2 act – SMARCA2 (BRM) function activators, primary screen, cell-based, luminescence, high throughput; MG213 cells, MMTV-luciferase reporter, dexamethasone, overnight; activation, % at 9.1 µM; 1% of 370,000 active; AID 652017, 2013; in the data active = activation above about 7.8%;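 note: 0% = vehicle wells and 100% = reference activator wells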
M18AAP inhibitor – PfM18AAP inhibitors, malaria aminopeptidase, primary screen, biochemical, QFRET, recombinant enzyme; M18 aspartyl aminopeptidase (Plasmodium falciparum 3D7); H-Glu-NHMec fluorogenic cleavage; inhibition, % at 7.35 µM; 1.2% of 290,000 active; AID 1822, 2009;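 active = inhibition above the campaign mean inhibition over all tested compounds plus 3 SD, cut at about 28% in these data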;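 note: 0% = plate median of test compound wells and 100% = 2 mM ZnCl2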
ALR inh – inhibitors of human ALR sulfhydryl oxidase, primary screen, biochemical, H2O2 detection, HRP-luminol luminescence, single point. inhibition, % (test concentration not listed). 3.8% of 290,000 active. AID 485317, 2010. FAD-linked sulfhydryl oxidase ALR (Homo sapiens), P55789. purified ALR, DTT oxidation;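 active = mean replicate inhibition above about 79%, with every replicate also reaching it, limit read from the data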
Target sequence (P55789 whole entry, looked up): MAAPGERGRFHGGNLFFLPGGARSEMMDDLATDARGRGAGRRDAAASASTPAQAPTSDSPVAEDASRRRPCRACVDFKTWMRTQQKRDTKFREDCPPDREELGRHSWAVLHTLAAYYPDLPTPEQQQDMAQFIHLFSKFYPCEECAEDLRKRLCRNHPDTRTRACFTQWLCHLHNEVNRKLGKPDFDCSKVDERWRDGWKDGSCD
beta cell repl – inducers of MIN6 beta-cell proliferation, primary screen, ATP luminescence, uHTS | MIN6 cells proliferation, ATPlite luminescence, 48 h; cells starved in 0.2% serum; 100% = growth in 10% serum | proliferation, % at 10 µM | 0.29% of 330,000 active;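 active = compounds whose signal lies at least 3.5 SD above the mean of all wells on their plate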;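 note: 0% = DMSO-treated cells in low-serum medium and 100% = 10% serum control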
GASC-1 inh – inhibitors of GASC-1 histone demethylase, primary screen, biochemical, fluorescence, DELFIA europium; inhibition, % at 2.35 µM; GST-JMJD2C(1-420) H3K9me3 demethylation; Lysine-specific demethylase 4C (Homo sapiens), Q9H3R0; 0.069% of 330,000 active;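 active = more than half of a compound's replicate wells show inhibition beyond 50%, single wells judged on their own value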;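 note: signal counts dimethyl H3K9 product captured on neutravidin plate; 0% = median of DMSO wells and 100% = 0.3 times that DMSO median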
SMARCA2 conf – SMARCA2 (BRM) function activators, confirmation, cell-based, luminescence, triplicate; shares compounds with SMARCA2 act; MG213 cells, MMTV-luciferase with dexamethasone, overnight; MG213 cells expressing E1A, Rb sequestered; DMSO wells 0%, reference activator 100%; activation, % at 9.1 µM; 30% of 3,500 active;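 active = activation above its plate's cutoff, the mean activation of tested wells plus 3 SD, cut at about 7.9% in these data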
GAL4-VP16 Luc – GAL4-VP16 luciferase reporter activation, counter-screen for SMARCA2 (BRM) activator project, cell-based, pG5luc, luminescence, high throughput; 41% of 3,500 active; HEK293 GAL4-VP16 pG5luc reporter; scaled: DMSO wells 0%, SAHA wells 100%; shares compounds with SMARCA2 act; AID 686939, 2013; activation, % at 9.1 µM;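 active = activation above the solvent-only control well mean plus 3 SD, averaged across control plates, cut at about 5.2% in these data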
* = called active by the depositor; · = no result shown.

SMILES	Exocytosis inh	SMARCA2 act	M18AAP inhibitor	ALR inh	beta cell repl	GASC-1 inh	SMARCA2 conf	GAL4-VP16 Luc
CCN1C(=O)CC(C(=O)OC)=C1C	-2.7	-2.7	7.0	-3.1	0.8	19.5	·	·
Cc1ccc(-c2ccnc(=S)[nH]2)cc1	2.6	11.1*	2.0	99.6*	-4.2	-32.4	1.1	1.5
COc1ccc(NC(=O)O/N=C/c2ccccc2Cl)cc1	5.3	10.4*	-5.9	-61.2	-2.8	-25.3	3.7	2.9
COCCCNC(=S)N/N=C/c1ccc(OC)cc1	12.3	-3.8	7.8	13.1	0.8	-1.1	·	·
CC(COc1cccc([N+](=O)[O-])c1)CN1CCC(C(O)(c2ccccc2)c2ccccc2)CC1 (stereo unspecified)	·	-3.9	·	·	·	·	·	·
Cc1cnc(NC(=O)CSc2ccc(Cl)cc2)s1	2.0	-4.4	0.0	-3.2	-1.9	-0.1	·	·
C(=NN=C(NN=Cc1cccs1)NN=Cc1cccs1)c1cccs1	8.9	12.1*	·	·	·	·	-1.9	5.1
CCN(CC)C(=O)CC[C@@H]1CC[C@]2(CCCN(Cc3ccc(Br)cc3)C2)O1	·	-1.2	·	·	·	·	·	·
Nc1cc(C2CCCC2)nn1-c1ccccc1	-8.8	9.0*	14.1	10.1	-0.6	-59.2	18.0*	5.0
COc1ccc(CCNC(=O)c2cccn2C)cc1	5.1	8.3*	-2.5	-2.5	-1.7	6.9	5.2	9.7*
CCC(=O)C1CCCN(C(=O)CCc2nnc(C3(c4ccc(Cl)cc4)CCC3)o2)C1 (stereo unspecified)	-6.3	8.8*	-8.3	-1.5	-1.0	3.7	4.2	5.2*
CCOC(=O)c1c(NC(=O)COC(=O)CCCOc2ccc(OC)cc2)sc(C(=O)N(C)C)c1C	-1.7	8.3*	·	·	·	·	-0.8	0.5
O=C(O)c1cccc(Nc2ccnc(Nc3cccc(C(=O)O)c3)n2)c1	-4.1	8.0*	2.2	·	1.6	57.0	7.7	2.0
COc1ccc(C(C)(NC(C)=O)c2nc(-c3ccccc3OC)cs2)cc1 (stereo unspecified)	-15.2	-2.2	·	·	·	·	·	·
COC(=O)/C(=C1/Oc2ccc(C(C)(C)C)cc2S1)C(F)(F)F	7.3	1.0	0.3	-1.0	-1.9	-8.1	·	·
COc1nc(C)nc2c1sc1nc3c(cc12)COC(C)(C)C3	-0.1	10.1*	-6.0	·	-1.6	-4.1	4.3	13.3*
CC1=CC(C)(C)N(C(=O)CCl)c2cc(C)ccc21	-0.1	-1.6	-0.4	2.5	4.1	-1.4	·	·
C[C@@H]1COc2cccc(NCCCN3CCOCC3)c2S(=O)(=O)N1	·	-3.5	·	·	·	·	·	·
CNC(C)C#Cc1ccc2c(=O)c3ccccc3oc2c1 (stereo unspecified)	8.1	9.2*	·	47.5	-8.1	8.7	12.6*	3.8
NC(Cc1ccc(O)cc1)C(=O)NN=Cc1ccccc1Cl (stereo unspecified)	·	-0.6	·	·	·	·	·	·
Cc1ccc(NC(=O)CNC(=O)c2cccc(C)c2)nc1	3.1	8.4*	·	-0.9	-2.1	-6.3	7.2	1.4
Cc1c(Cl)cnc(NC(=O)COC(=O)CCc2nc3ccccc3s2)c1Cl	3.9	9.3*	0.5	-17.1	-1.1	-12.4	-2.4	-0.4
O=c1oc2ccc(Cl)cc2nc1/C=C(\O)c1cccs1	2.6	4.8	6.6	-4.6	-3.8	8.2	·	·
